aSyn 5UTR act: Activators via SNCA 5'UTR binding, MLPCN. activity score, % (tested at 7.5 µM), hits read low. alpha-synuclein 5'UTR reporter, activators screen. hit rate 7.1% among 300,000; in the data active means activity score below about -60%
* = called active by the depositor. The list is a sample of the results.

SMILES | aSyn 5UTR act
Cc1ccc(S(=O)(=O)N2CCCCC2CCNC(=O)C(=O)Nc2ccccc2F)cc1 (stereo not given) | -148.4*
CCS(=O)(=O)Nc1cccc(C2=NN(C(=O)c3ccco3)C(c3ccco3)C2)c1 (stereo not given) | -73.4*
CC(C)c1ccc(NC(=S)NC2CCCCCC2)cc1 | -184.7*
O=c1sc2ccccc2n1COc1ccc(Cl)cc1 | -89.6*
N#C/C(=C/c1ccc(OCc2ccccc2)cc1)C(=O)NC1CCCCC1 | -120.9*
CCOc1cccc(OCCOc2ccccc2[N+](=O)[O-])c1 | -110.3*
O=C(C1CCCN(c2ncnc3c2nc2n3CCCCC2)C1)N1CCN(c2ccccc2)CC1 (stereo not given) | -148.2*
Cc1c2cnn(CC(=O)NC3CCCC3)c(=O)c2c(C)n1Cc1ccccc1 | -100.3*
COc1ccc(-c2nnc(SCC(=O)N3CCOCC3)o2)cc1 | -105.4*
CCC(Sc1nc2ccccc2c(=O)[nH]1)C(=O)Nc1ccc(C(C)=O)cc1 (stereo not given) | -79.1*
O=C(Nc1ccccc1)Nc1ccc2nnsc2c1 | -144.8*
CCS(=O)(=O)NCCc1csc(-c2ccccc2)n1 | -63.2*
Cc1cnc(NC(=O)C2CCC(C(C)(C)C)CC2)s1 (stereo not given) | -63.5*
O=C(/C=C/c1ccco1)Nc1ccccc1N1CCCC1 | -79.6*
O=C(NCc1ccc(F)cc1)c1cnn2ccccc12 | -87.4*
Cc1sc(NC(=S)NC(=O)C(C)(C)C)c(C(N)=O)c1C | -67.5*
O=C(Nc1nc(-c2ccccn2)cs1)c1cccc(-n2cnnn2)c1 | 82.7
CCOC(=O)c1cc(=O)n2c(nc3ccccc32)[nH]1 | -99.1*
O=C(NC(=O)c1ccc(Cl)cc1)OC1CCCCC1 | -91.5*
O=C(Nc1ccc2ccccc2c1)c1cccc([N+](=O)[O-])c1 | -112.7*
Cc1ccc(C(=O)n2nc(-c3ccccc3)nc2NCc2ccco2)cc1 | -67.7*
CCOc1c(Br)cc(CNc2ccc3c(c2)OCCO3)cc1OC | 96.8
Cc1nc2ccccc2c(=O)n1/N=C/c1c(O)ccc2oc3c(c12)CCCC3 | 85.7
CC(=O)Nc1ccc(S(=O)(=O)N2CCN=C2SCc2ccc(C)cc2)cc1 | -72.0*
Cc1ccc(CSc2nc3ccncc3[nH]2)cc1 | 72.5
SMILES | aSyn 5UTR act
COc1ccc(-c2csc(N3CCOCC3)n2)cc1OC | -79.7*
Cc1ccccc1C(=O)NNC(=O)c1ccc(Br)cc1 | -96.1*
CCOC(=O)c1ccc(-c2ccc3c(c2)CCC3)nc1C | -99.1*
Cc1cc(=O)[nH]c2nnc(-c3ccc(Br)cc3)n12 | -62.3*
CN(C(=O)c1ccc2c(c1)OCO2)C1CCCCC1 | -82.0*
C/C(=N\NC(=O)c1ccc(Br)cc1)c1ccccc1 | -158.0*
CCc1ccc(OCCCCCn2ccnc2)cc1 | -66.4*
CCN(CC)S(=O)(=O)c1ccc2nc(NC(=O)c3ccco3)sc2c1 | -63.2*
O=[N+]([O-])c1nn(-c2ccc3c(c2)OCCO3)n(O)c1=NCc1ccccc1Cl | -95.2*
COC(=O)C(=Cc1ccccc1[N+](=O)[O-])C(=O)OC | -239.8*
Cc1[nH]nc(SCC(=O)N2CCCCC2)c1[N+](=O)[O-] | -91.5*
CSC1=NC2(CCCCC2)CC12C=CC(=O)C=C2 | -62.6*
COc1ccc(OCc2cc(C(=O)NCC3CCOCC3)no2)c(Cl)c1 | -140.1*
Cc1ccc(-c2csc(NC(=O)N3CCOCC3)n2)cc1 | -103.5*
COc1ncccc1-c1nnn(-c2ccc(C)cc2)n1 | -160.6*
N#CC(C#N)=Cc1ccc(NC(=O)c2ccc(Br)cc2)cc1 | -152.6*
CC(=O)N1CCN(c2nc3ccc(Br)cc3s2)CC1 | -157.6*
c1ccc(N=Nc2ccc3cccccc2-3)cc1 | -259.0*
CCN(CC)CCCNC(=O)c1cc2c(=O)n(CC)c3ccccc3c2s1 | -107.5*
Cc1ccc(N=Nc2ccc(O)c3ncccc23)cc1 | 86.2
CC(=O)c1c(C)oc2c1C(=O)c1ccccc1C2=O | -62.1*
Cc1cc(C(=O)N/N=C/c2ccc(C)o2)c2ccccc2n1 | 65.5
OCCN1CCN(CC(O)COc2ccc(-c3ccccc3)cc2)CC1 (stereo not given) | -125.5*
O=C(NC(=S)Nc1ccc2c(c1)OCCO2)c1cccc2ccccc12 | -82.4*
CCC(=O)Nc1cccc(NC(=S)NC(=O)c2ccccc2Cl)c1 | -81.9*
SMILES | aSyn 5UTR act
O=C(Nc1ccc(NC(=O)c2ccco2)nc1)c1cccnc1 | -75.3*
S=C(c1ccc(-c2cccc(Cl)c2)o1)N1CCOCC1 | -144.3*
O=C(Nc1ccccc1Br)c1cc(=O)c2ccccc2o1 | -183.7*
O=C(NN=C1CCCCCC1)c1ccc(Br)o1 | -81.8*
CC(=O)Nc1ccc(Nc2nc(C)c([N+](=O)[O-])c(N(C)c3ccccc3)n2)cc1 | 85.6
O=C(CCc1ccccc1)Nc1ccccc1F | -135.3*
CCS(=O)(=O)c1nnnn1-c1ccccc1S(C)(=O)=O | -173.6*
COCCNC(=O)c1ccc2c3n(nc2c1)-c1ccc(C)cc1CO3 | -150.5*
COc1ccc(-c2noc(CCc3ccccc3)n2)cc1 | -148.0*
COc1ccc(C(=O)Nc2cc(Cl)cc(Cl)c2)c(OC)n1 | -113.7*
Cc1nc(NC(=O)c2ccc3c(c2)OCO3)ccc1Br | -140.3*
CN(c1ccccc1)S(=O)(=O)c1cccc(NC(=O)c2cc3ccccc3oc2=O)c1 | -106.0*
CC(=O)Nc1cc(-c2ccc(F)cc2)[nH]n1 | -76.9*
CN(C)/C=N/c1ncn(-c2ncc(C(F)(F)F)cc2Cl)n1 | -84.8*
O=c1c2ccccc2oc2cc(NCCCN3CCOCC3)ccc12 | -127.4*
c1ccc(COc2ccc(-c3csnn3)cc2)cc1 | -185.2*
CCCCC(=NCCc1c(C)[nH]c2ccc(OC)cc12)C1=C(O)CC(c2ccccc2)CC1=O (stereo not given) | 119.1
O=C(Nc1nncs1)c1cc2c(s1)CCC2 | -131.5*
Cc1cc(C)n2nc(C(=O)NCCc3ccccc3)nc2n1 | -72.0*
Cc1cc(SCC(=O)N/N=C/c2ccc(O)cc2O)c(C)cc1Br | 78.3
Cc1cc(C(=O)COc2cccnc2[N+](=O)[O-])c(C)n1-c1ccccc1F | 67.5
Cc1ccc(NC(=O)CSc2nccn2C)cc1F | -62.0*
Cc1ccc(NC(=O)Nc2ccccc2)cc1[N+](=O)[O-] | -145.2*
Cc1cccc(N2CCN(C(=S)Nc3ccc4nc(N5CCN(C)CC5)cc(C)c4c3)CC2)c1C | 95.2
C=CCNC(=O)C1CC(=O)N(c2ccc(OCC(=O)Nc3ccccc3)cc2)C1 (stereo not given) | -94.4*
SMILES | aSyn 5UTR act
O=C(N/N=C/c1cc([N+](=O)[O-])ccc1O)c1cccc2cc[nH]c12 | 68.0
COc1cccc(CNc2cnc3ccccc3c2)c1O | -218.5*
COc1ccc(C(=O)NCC2OCCc3ccccc32)c(O)c1 (stereo not given) | -88.4*
CCC(=O)N1N=C(c2c(-c3ccccc3)c3cc(Cl)ccc3[nH]c2=O)CC1c1ccco1 (stereo not given) | 42.5
CCN1CCN(Cc2ccc(OCc3ccccc3)c(OC)c2)CC1 | -89.6*
CC1=Nc2ccccc2/C1=C/c1sc(=N)n(-c2nccs2)c1O | 62.5
Cc1cc(C(=O)COC(=O)c2cc(Cl)ccc2N)c(C)n1Cc1ccco1 | -157.0*
Cn1c(=O)c(C(=O)NCC2CCCO2)c(O)c2ccccc21 (stereo not given) | -67.4*
CC1C(=O)NN=C1C(=O)N/N=C\C(Br)=C\c1ccccc1 (stereo not given) | -133.6*
Clc1ccc2c(c1)[C@H]1OCC[C@H]1[C@@H](c1ccco1)N2 | -167.7*
O=C(Nc1cccc(Cn2cccn2)c1)c1cc2c(s1)CCCC2 | -138.8*
Cn1nc(-c2ccccc2)nc1-c1ccccc1 | -65.5*

Screening results as filed in PubChem BioAssay.
